# Source: PubChem BioAssay (National Center for Advancing Translational Sciences (NCATS))
# Most compounds without a hit are left out; they make up all but 21% or so of the library.
# Pf growth 48h – inhibits P. falciparum growth in the first generation, 48 h; P. falciparum luciferase growth in erythrocytes, 48 h; 310,000 compounds, 5.9% hits; AID 504832; Potency, µM (series often up to 28.7 µM), inactives show at the highest dose activity change, negative = inhibition, hits mostly inhibitors; also: potency is read from the fitted curve at half-maximal effect; % is scaled to controls: 0 for no effect and ±100 for the full control effect
#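 First compound was added to culture medium, then infected red cells at 0.1% parasitemia and 2% hematocrit (final). After incubation at 37 C under 5% CO2, luciferase detection reagent was dispensed and light output recorded.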
# Cycloheximide cs – counter-screen for Shiga toxin inhibitors: cycloheximide protein synthesis inhibition; cell reporter, cycloheximide protein synthesis inhibition counterscreen; max response, %; 300,000 compounds, 12% hits; AID 2314; in the data active = max response mostly above about 13%, no sharp cut-off; inactive = mostly below about 14%; also: read at 38.3 µM for the half of the compounds with a filed dose; 0% is about no effect
# Shiga toxin inh – inhibitors of Shiga toxin in Vero cells. Vero cells, Shiga toxin protein synthesis inhibition reporter. inhibition, % at 38.7 µM. 290,000 compounds, 9.2% hits; in the data active = inhibition mostly above about 28%, no sharp cut-off; inactive = mostly below about 43%; also: 0% is about no effect
# Giardia FBPA inh – Giardia lamblia aldolase inhibition; purified Giardia FBPA; 290,000 compounds, 0.71% hits; Potency, µM (highest dose often 59.6 µM), inactives show at the highest dose activity, negative = inhibition, usual class: inhibitors; A8B2U2; also: potency is read from the fitted curve at half-maximal effect; % is scaled to controls: 0 for no effect and ±100 for the full control effect; nearly all actives have a fitted effect of over 55% in size
# Target sequence (A8B2U2 whole entry, looked up): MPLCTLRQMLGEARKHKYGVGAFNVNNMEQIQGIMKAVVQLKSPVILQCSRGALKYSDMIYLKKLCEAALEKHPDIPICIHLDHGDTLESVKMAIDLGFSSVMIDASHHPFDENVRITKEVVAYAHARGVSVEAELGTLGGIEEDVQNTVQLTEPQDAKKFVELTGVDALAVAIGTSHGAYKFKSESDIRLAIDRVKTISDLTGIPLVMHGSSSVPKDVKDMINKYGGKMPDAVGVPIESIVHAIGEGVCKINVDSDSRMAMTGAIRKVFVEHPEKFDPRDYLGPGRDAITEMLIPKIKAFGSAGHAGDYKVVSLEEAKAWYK
#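 40 nM FBPA preincubated 10 min at RT with compound (up to 57.5 uM final), then substrate plus GAPDH/TPI/NAD/arsenate coupling and diaphorase/resazurin added. Fluorescence read after 20 min at RT, 525/598 nm.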
# NS1 inh – blocks influenza NS1 protein function. Potency, µM (highest dose often 46.1 µM), without a hit: at the highest dose activity, positive = more growth. AID 2326. 270,000 compounds, 0.4% hits; calls by dose curve; also: potency is read from the fitted curve at half-maximal effect; actives are rising curves; nearly all actives have a fitted effect of over 50% in size
#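 OD600 was taken as the measure of yeast growth restored by compound in an NS1-expressing S. cerevisiae strain. Cells had been washed out of glucose medium and diluted 1:100 into galactose -URA medium, pH 6.0.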
# Pf growth 96h – P. falciparum growth inhibition at 96 hour, primary screen for plastid delayed-death inhibitors | P. falciparum luciferase reporter growth, 96 h | Potency, µM (doses to about 28.7 µM), inactives show at the top dose activity change, negative = inhibition, hits mostly inhibitors | 320,000 compounds, 6.9% hits; also: potency is read from the fitted curve at half-maximal effect; % is scaled to controls: 0 for no effect and ±100 for the full control effect
#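 Luminescence readout: decreased luciferase signal marks inhibited growth of reporter-expressing P. falciparum in infected red cells (2% hematocrit, 0.05% parasitemia final), exposed to compound two generations (96 h, 37 C, 5% CO2).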
# Active calls of the source: *; i = inactive; ? = inconclusive; / = no result given; + = active, no number; [ ] = dose if it differs, or a comment. Unless noted, calls follow the shape of the dose curve; as a rule, active = well fitted curve in the direction sought with a large enough effect; inconclusive = small, poorly fitted or top-dose-only effect, or another doubt; inactive = no such curve, though single readings can be large; an effect the other way counts as inactive or inconclusive.
SMILES,Pf growth 48h,Cycloheximide cs,Shiga toxin inh,Giardia FBPA inh,NS1 inh,Pf growth 96h
C=CCN(C(=O)c1csnn1)C(C(=O)NC1CCCC1)c1c(F)cccc1Cl (configuration not stated),-10%,-6,7,12%,16%,?
O=C(c1ccc(Cn2c(=S)[nH]c3cc4c(cc3c2=O)OCO4)cc1)N1CCN(c2ccccc2)CC1,?,7,0,11%,/,?
O=C(Nc1ccncc1)c1cncc(Br)c1,10%,-1,-6,-14%,23%,/
CCOC(=O)Nc1ccc2c(c1)N(C(=O)N(CC)CC)c1ccccc1CC2,12µM*,-5,-14,-3%,-42%,?
c1ccn2c(SCc3ccc4c(c3)OCCO4)nnc2c1,90%,51*,98*,0%,-5%,-40%
CC(C(=O)O)c1ccc(C(=O)c2ccccc2)s1 (configuration not stated),3%,/,/,/,/,10%
CC(C)CNc1nc(SCC(=O)Nc2ccccc2)nc(N2CCOCC2)n1,?,1,-9,5%,2%,-26%
Cc1cc(-n2nnc3ccccc32)nc2ccccc12,69%,15*,11,0%,5%,/
C=CCNc1cnn(-c2ccccc2)c(=O)c1Cl,1%,18*,79,5%,-1%,4%
COCCCNC(=O)C1CCC(CNS(=O)(=O)c2ccc(C)cc2)CC1 (configuration not stated),10µM*,5,16,2%,/,77%[5.75 µM]
COc1ccc(-c2csc(NNC3=NCCCCC3)n2)cc1,12µM*,29*,26*,?,/,0%
Cc1cc(C)cc(N(CCC#N)C(=O)CSC2=Nc3ccccc3C3CC=NN23)c1 (configuration not stated),13µM*,13,3,-19%,/,12µM*
CC(C)c1ccc(/C=C2\SC(=O)N(CC(=O)NC3CCS(=O)(=O)C3)C2=O)cc1 (configuration not stated),84%,36*,76*,/,14%,47%
Cc1ccc(S(=O)(=O)N2CCC(NC(=O)C3CCCCC3)CC2)cc1,14%,7,16,4%,?,1%
COc1ccc2c(c1OC)C(=O)N(c1cccc(C)c1)C2=O,12%,43*,56,10%,-53%,0%
O=C(c1ccco1)N1CCC(c2ccccc2)C1 (configuration not stated),80%,24*,79*,-3%,-16%,18%
Cc1c(OCC(=O)N2C[C@H]3C[C@@H](C2)c2cccc(=O)n2C3)ccc2c3c(c(=O)oc12)CCCC3,-28%,-2,-6,-2%,-17%,?
COCCn1c(=O)c(-c2ccc(Cl)cc2)nc2cnc(N3CCNCC3)nc21,/,/,/,0%,/,/
Cc1ccc(-n2nc3ccc(NC(=O)/C=C/c4ccco4)cc3n2)cc1,69%,22*,74*,-3%,10%,4%
O=C(COc1ccccc1)NNc1nc2c(F)cccc2s1,-14%,-3,18,0%,6%,39%
N#Cc1ccc(C(=O)Nc2nnc(-c3ccco3)o2)cc1,?,13,37,?,/,?
CCCCc1ccc(NC(=O)CC(C)C)cc1,?,29*,66*,-7%,-35%,22%
Cc1ccccc1NC(=O)C(Cl)=C(Cl)Cl,-13%,-1,2,-3%,-7%,-3%
O=S(=O)(Nc1cc(C(F)(F)F)ccc1N1CCOCC1)c1ccccc1,?,-3,-1,-3%,3%,?
O=C(N/N=C/c1ccccc1O)c1ccncc1,9.3µM*,/,/,/,/,12µM*
SMILES,Pf growth 48h,Cycloheximide cs,Shiga toxin inh,Giardia FBPA inh,NS1 inh,Pf growth 96h
O=C(NCCN1CCOCC1)c1cc2ccccc2oc1=O,45%,13,35*,2%,-1%,?
CCN(CC)c1ccc(S(=O)(=O)N2CCOCC2)cc1NC(=O)CN1C(=O)NC2(CCC(C)CC2)C1=O (configuration not stated),?,/,/,/,/,13µM*
O=C(CSc1nc2sc3c(c2c(=O)n1-c1ccccc1)CCCC3)N/N=C/c1ccccc1C(=O)O,4%,-7,-7,0%,26%,?
CC(C)(C)[C@]1(O)C[C@@H]2OC(=O)CC23C(=O)O[C@@H]2OC(=O)[C@H](O)C231 (some centres not stated),/,1,13,1%,/,/
Clc1ccc(OCc2nc(-c3ccccn3)n[nH]2)cc1,-2%,40*,21*,-4%,-78%,/
Nc1cccc(-c2cn3cccnc3n2)c1,17%,25,39,4%,/,?
Cc1ccc(C(=O)O/N=C2\CCCc3ccccc32)cc1,333%,18*,62*,-6%,-7%,47%
CNC(=O)/C(C#N)=C/c1ccc(OCCOc2ccccc2)cc1,14%,11*,15,16%,-3%,60%
CC1CN(C(=O)CSc2nnc(NC(=O)NC(C)(C)C)s2)CC(C)O1 (configuration not stated),0%,/,/,/,/,-10%
O=S(=O)(Nc1cccc2cccnc12)c1ccc(Br)cc1,/,-3,-11,?,/,/
COc1ccc(-c2nc3ccccc3c(C(=O)Nc3ccc(S(=O)(=O)Nc4cc(C)on4)cc3)c2C)cc1,10µM*,-3,-9,2%,?,?
COC(=O)c1sccc1S(=O)(=O)Nc1ccc(C)cc1,15%,16*,2,-25%,-7%,-21%
CC1CCCCN1C(=O)CSc1nnc(-c2cccnc2)o1 (configuration not stated),15%,-2,15,3%,5%,-30%
Fc1ccc(-n2nnc(-c3cccnc3Cl)n2)cc1,386%,54*,89*,8%,-7%,194%
COc1ccccc1-c1cc(Nc2ccc(F)cc2)ncn1,/,/,/,0%,/,/
CCNc1nc(NCC)n2c(SCC(=O)Nc3ccc(C)c(C)c3)nnc2n1,9.3µM*,/,/,/,/,-33%
FC(c1nc2ccccc2[nH]1)C(F)(F)F (configuration not stated),22%,7,15,-1%,-1%,54%
CC(=O)c1ccc(NC(=O)CSc2nccn2CCc2ccccc2)cc1,104%,33*,88*,-1%,2%,/
COc1ccc(N/N=C(\C#N)C(=N)N2CCOCC2)cc1,73%,29*,36,-7%,/,7%
c1ccc(Cn2c(NCc3ccccn3)nc3ccccc32)cc1,-1%,-2,3,-1%,/,?
Cc1nnc(SCC(=O)NC2CCCCCC2)n1C,4%,-1,5,-1%,22%,11%
O=C(CSc1nnc(-c2ccccc2O)o1)N1CCCCC1,73%,28*,42*,-22%,4%,?
